Source: PubChem BioAssay
Shown are actives, neighbours in structure and some others; about 2.9% of the full set was active somewhere.
MEKK2 WT-MEK5 = raises or lowers MEK5 binding to wildtype human MEKK2 PB1 domain | bead flow cytometry, Alexa488-MEK5 binding to MEKK2 WT; actives lie on both sides | binding response (% of control), % at 10 µM | AID 1531 | 290,000 tested, 1.1% active | Q9Y2U5; in the data active = binding response below about 67% or above about 130%
MEKK2 mut-MEK5 = signal of MEK5 binding to mutant human MEKK2 PB1 domain; 290,000 tested, 0.35% active; bead flow cytometry, Alexa488-MEK5 binding to MEKK2 mutant; percent response, % at 10 µM; in the data active = percent response above about 24%, passing the limit was not always enough
MEKK3 PB1 HTS = MEKK3-MEK5 PB1 interaction, increase or decrease; binding response (% of control), % at 10 µM; bead-based flow cytometry, Alexa488-MEK5 binding to MEKK3; actives lie on both sides; 0 = blocked by unlabeled MEK5, 100 = vehicle; 290,000 tested, 1.4% active; Q99759;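 active = binding response more than 3 SD above or below the average of its plate-row segment, actives on both sides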;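 note: Alexa488 bead fluorescence after subtracting the streptavidin-only scavenger bead signal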
Beta2AR agonist = human beta-2 adrenergic receptor agonism by FAP. P07550. Am2.2-beta2AR cells, FAP receptor internalization, flow cytometry. 340,000 tested, 0.43% active. response, % (concentration not given with the values). AID 504454;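 active = response above a set limit, near 3 SD of response in nonfluorescent compounds, cut at about 42% in these data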
GRK2 aptamer HTS = human GRK2 inhibition via aptamer displacement; P25098; bead flow cytometry, FAM-aptamer displacement from GRK2; inhibition of aptamer binding, % at 10 µM; 330,000 tested, 0.59% active; AID 488847;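 active = inhibition of aptamer binding above 40%, roughly 3 SD of noise, on plates passing a quality check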;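 note: median bead fluorescence of bound FAM aptamer so fluorescent compounds give negative values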
Target sequence (P25098 whole entry, looked up): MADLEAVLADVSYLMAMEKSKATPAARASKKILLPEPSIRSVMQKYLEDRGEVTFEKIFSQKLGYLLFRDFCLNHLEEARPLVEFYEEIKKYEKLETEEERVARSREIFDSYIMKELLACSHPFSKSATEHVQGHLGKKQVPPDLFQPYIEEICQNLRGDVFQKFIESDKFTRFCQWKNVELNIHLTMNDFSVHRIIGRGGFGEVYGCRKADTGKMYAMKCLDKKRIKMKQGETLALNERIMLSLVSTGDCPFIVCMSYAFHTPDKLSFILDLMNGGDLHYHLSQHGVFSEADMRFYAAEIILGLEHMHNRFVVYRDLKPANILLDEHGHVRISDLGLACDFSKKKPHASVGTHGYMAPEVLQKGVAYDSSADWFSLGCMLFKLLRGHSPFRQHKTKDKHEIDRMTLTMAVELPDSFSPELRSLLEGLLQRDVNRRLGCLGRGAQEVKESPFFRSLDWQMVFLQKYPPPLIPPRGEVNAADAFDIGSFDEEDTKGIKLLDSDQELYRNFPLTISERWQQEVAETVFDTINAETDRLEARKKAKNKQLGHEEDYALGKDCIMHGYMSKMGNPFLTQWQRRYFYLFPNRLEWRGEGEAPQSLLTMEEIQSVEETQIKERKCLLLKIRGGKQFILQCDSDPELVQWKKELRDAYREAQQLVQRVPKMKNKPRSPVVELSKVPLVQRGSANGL
MEKK2wt confirm = raises or lowers MEK5 binding to wildtype human MEKK2, retest; shares compounds with MEKK3 PB1 HTS; AID 1892; bead flow cytometry, Alexa488-MEK5 binding to MEKK2 WT; actives lie on both sides; binding response (% of control), % at 10 µM; 5,900 tested, 2.4% active; in the data active = binding response below about 16% or above about 210%; inactive = in between
MEKK2mut confirm = signal of MEK5 binding to mutant human MEKK2, retest | shares compounds with MEKK3 PB1 HTS | bead flow cytometry, Alexa488-MEK5 binding to MEKK2 mutant | percent response, % at 10 µM | 5,900 tested, 2% active | AID 1893; in the data active = percent response mostly above about 71%, no sharp cut-off; inactive = mostly below about 38%;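 note: higher means compound restores mutant binding toward wildtype level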
MEKK3-MEK5 inh = confirmation of inhibitors of MEK5 binding to human MEKK3 | shares compounds with MEKK3 PB1 HTS | bead flow cytometry, Alexa488-MEK5 binding to MEKK3; hits give low values | binding response (% of control), % at 10 µM | 5,900 tested, 1.8% active | AID 1894;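 active = binding response below 72% of control, or above a set upper limit, though filed actives all read lower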;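 note: 100% = DMSO only wells and 0% = binding blocked by excess unlabeled MEK5; lower values mean stronger disruption of MEK5 binding to MEKK3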
Starred values were filed as active, the others as inactive; [ ] = remark or other dose.

O=C(N/N=C/c1cccc([N+](=O)[O-])c1)c1cc2ccccc2o1 was read as MEKK2 WT-MEK5 91, MEKK2 mut-MEK5 -1, MEKK3 PB1 HTS 69*[inhibitor], Beta2AR agonist 8, GRK2 aptamer HTS 0, MEKK2wt confirm 92, MEKK2mut confirm 1 and MEKK3-MEK5 inh 92.
For COc1ccccc1C(=O)N/C(=C\c1cn(S(=O)(=O)N(C)C)c2ccccc12)C(=O)N1CCCCC1 the results were MEKK2 WT-MEK5 94, MEKK2 mut-MEK5 -3, MEKK3 PB1 HTS 100, Beta2AR agonist 7 and GRK2 aptamer HTS 0.
Screening Cc1ccc(C)c2[nH]c(=O)c(CN(Cc3cccs3)C(=S)NCc3ccco3)cc12 returned MEKK2 WT-MEK5 115, MEKK2 mut-MEK5 1, MEKK3 PB1 HTS 137*, Beta2AR agonist 3, GRK2 aptamer HTS 2, MEKK2wt confirm 109, MEKK2mut confirm 9 and MEKK3-MEK5 inh 103.
`O=C(Nc1ccc(N2CCCC2)cc1)c1ccc(Br)o1` gave MEKK2 WT-MEK5 102, MEKK2 mut-MEK5 3, MEKK3 PB1 HTS 98, Beta2AR agonist -3 and GRK2 aptamer HTS 0.
`c1nc(NCC2(N3CCOCC3)CCCCC2)c2ccsc2n1` gave MEKK2 WT-MEK5 117, MEKK2 mut-MEK5 4, MEKK3 PB1 HTS 123*, Beta2AR agonist -2, GRK2 aptamer HTS 0, MEKK2wt confirm 106, MEKK2mut confirm 7 and MEKK3-MEK5 inh 108.
`Cc1cc(-c2csc(N)n2)c(C)n1-c1ccc(Cl)c(Cl)c1` gave MEKK2 WT-MEK5 109, MEKK2 mut-MEK5 1, MEKK3 PB1 HTS 153*, Beta2AR agonist 3, GRK2 aptamer HTS 3, MEKK2wt confirm 101, MEKK2mut confirm -4 and MEKK3-MEK5 inh 101.
Screening C=CCN1C(=O)C(CC(=O)Nc2ccc(OCCC)cc2)N(CCCN2CCN(Cc3ccccc3)CC2)C1=S (configuration not stated) returned MEKK2 WT-MEK5 183*, MEKK2 mut-MEK5 42, MEKK3 PB1 HTS 111, Beta2AR agonist 35, GRK2 aptamer HTS 0, MEKK2wt confirm 148, MEKK2mut confirm 22 and MEKK3-MEK5 inh 110.
`CCN(c1ccccc1)S(=O)(=O)c1ccc(C(=O)Nc2ccc(C)cn2)cc1` gave Beta2AR agonist 10 and GRK2 aptamer HTS 3.
Screening CCCCCCOc1ccc(N2C(=O)CC(NCCc3ccc(S(N)(=O)=O)cc3)C2=O)cc1 (configuration not stated) returned MEKK2 WT-MEK5 100, MEKK2 mut-MEK5 -2, MEKK3 PB1 HTS 98, Beta2AR agonist 11 and GRK2 aptamer HTS 3.
For Cc1ccc(-c2nn(-c3ccccc3)cc2CSC(=N)N)cc1 the results were MEKK2 WT-MEK5 205*, MEKK2 mut-MEK5 52*, MEKK3 PB1 HTS 113, Beta2AR agonist 39, GRK2 aptamer HTS 0, MEKK2wt confirm 141, MEKK2mut confirm 13 and MEKK3-MEK5 inh 82.
For CC1(C2(O)CCCCC2)NCCc2ccccc21 (configuration not stated) the results were Beta2AR agonist 11.
O=C(Nc1ccc(Cl)c(Cl)c1)NC1CCS(=O)(=O)C1 (configuration not stated) was read as MEKK2 WT-MEK5 101, MEKK2 mut-MEK5 -2, MEKK3 PB1 HTS 105, Beta2AR agonist -6 and GRK2 aptamer HTS 1.
For CC1(C)OC(=O)C(=CNC(=O)c2c(F)cccc2F)C(=O)O1 the results were MEKK2 WT-MEK5 82, MEKK2 mut-MEK5 -4, MEKK3 PB1 HTS 72*[inhibitor], Beta2AR agonist 4, GRK2 aptamer HTS 3, MEKK2wt confirm 92, MEKK2mut confirm -3 and MEKK3-MEK5 inh 95.
O=C(C1=C(Nc2ccccc2)c2ccccc2S(=O)(=O)N1)c1ccccc1 was read as MEKK2 WT-MEK5 85, MEKK2 mut-MEK5 -2, MEKK3 PB1 HTS 64*[inhibitor], Beta2AR agonist 5, GRK2 aptamer HTS 0, MEKK2wt confirm 95, MEKK2mut confirm -7 and MEKK3-MEK5 inh 103.
For CC1CCCCC12NC(=O)N(CC(=O)NCCc1ccccc1)C2=O (configuration not stated) the results were Beta2AR agonist 6 and GRK2 aptamer HTS 7.
`O=C(CCCCCN1C(=O)c2ccccc2C1=O)Nc1ccc(F)cc1` gave MEKK2 WT-MEK5 110, MEKK2 mut-MEK5 1, MEKK3 PB1 HTS 131*, Beta2AR agonist 6, GRK2 aptamer HTS 0, MEKK2wt confirm 96, MEKK2mut confirm -2 and MEKK3-MEK5 inh 98.
Screening CNC(=O)NC(=O)CSc1ccc(NC(C)=O)cc1 returned MEKK2 WT-MEK5 125, MEKK2 mut-MEK5 8, MEKK3 PB1 HTS 128*, Beta2AR agonist 2, GRK2 aptamer HTS 5, MEKK2wt confirm 105, MEKK2mut confirm 3 and MEKK3-MEK5 inh 99.
`COc1ccccc1N1CCN(C(=O)CCC(=O)O)CC1` gave MEKK2 WT-MEK5 102, MEKK2 mut-MEK5 0, MEKK3 PB1 HTS 101, Beta2AR agonist 3 and GRK2 aptamer HTS 2.
Screening CC1CCCCC1NC(=O)CN1CCN(S(=O)(=O)c2ccc(Br)s2)CC1 (configuration not stated) returned Beta2AR agonist -7 and GRK2 aptamer HTS 0.
Screening CCc1ccc(C(=O)NNc2ccc(S(N)(=O)=O)cc2)cc1 returned MEKK2 WT-MEK5 186*, MEKK2 mut-MEK5 36, MEKK3 PB1 HTS 104, Beta2AR agonist 10, GRK2 aptamer HTS 0, MEKK2wt confirm 101, MEKK2mut confirm -3 and MEKK3-MEK5 inh 101.
CO/N=C/C(C#N)=C/c1cc(C(=O)c2ccccc2)cn1C was read as MEKK2 WT-MEK5 99, MEKK2 mut-MEK5 -2, MEKK3 PB1 HTS 99, Beta2AR agonist -2 and GRK2 aptamer HTS 0.
For Cc1ccc(C(C)n2cc(C(=O)NCc3ccncc3)nn2)cc1 (configuration not stated) the results were MEKK2 WT-MEK5 0.0*[inhibitor], MEKK2 mut-MEK5 -9, MEKK3 PB1 HTS 1.0*[inhibitor], Beta2AR agonist 1, GRK2 aptamer HTS 0, MEKK2wt confirm 101, MEKK2mut confirm -4 and MEKK3-MEK5 inh 104.
Screening N#C/C(=N\Nc1ccccc1)C(=N)N1CCOCC1 returned MEKK2 WT-MEK5 105, MEKK2 mut-MEK5 0, MEKK3 PB1 HTS 130*, Beta2AR agonist -6, GRK2 aptamer HTS 0, MEKK2wt confirm 97, MEKK2mut confirm -2 and MEKK3-MEK5 inh 95.
For NC(=O)c1ccsc1NC(=O)CCc1ccccc1 the results were MEKK2 WT-MEK5 100, MEKK2 mut-MEK5 -1, MEKK3 PB1 HTS 99, Beta2AR agonist 0 and GRK2 aptamer HTS 1.
